# PubChem BioAssay AID939 (National Center for Advancing Translational Sciences (NCATS), 2007)
# Records with an inconclusive call do not appear.
# Assay: Confirmation Concentration-Response Assay for Agonists of the Thyroid Stimulating Hormone Receptor
# Settings: HEK293 TSHR-CNG cells, membrane potential dye, cAMP; measured here: parental HEK293 counter-screen max
# Outline: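 Read-out: membrane potential dye fluorescence (emission 590 nm) after 30 min compound exposure, reflecting cAMP-gated CNG opening in TSHR/CNG HEK 293 cells. Dye with 100 uM RO 20-1724 pre-equilibrated 60 min at room temperature. CNG-only parental cells control.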
row,SMILES,max response [%]
1,CCOC(=O)C1C(=O)Nc2nc(C)nn2C1c1ccccc1 (stereo not given),-7.34
2,CCOc1ccc(N(CC(=O)NC(C)(C)C)S(=O)(=O)c2c(C)noc2C)cc1,6.91
3,Cc1occc1-c1nnc(SCC(=O)NCc2ccc3c(c2)OCO3)n1CC(C)C,9.78
4,Nc1cc(CN2C(=O)c3ccccc3C2=O)cc(Cl)c1O,4.5
5,NC(=O)c1nsc(C(=O)N(CC(=O)NCc2ccc3c(c2)OCO3)C2CCCC2)c1N,7.46
6,CCOc1ccc(N(C(C)C(=O)Nc2ccc(OC)cc2)S(C)(=O)=O)cc1 (stereo not given),-4.4
7,CCOC(=O)CSc1nnc(NC(=O)c2cccc(S(=O)(=O)N3CCCCC3)c2)s1,-6.14
8,Cn1c(=O)[nH]c(=O)c2c1nc(N1CCCCCC1)n2CCCSc1nc2ccccc2o1,12.7
9,O=C1C=C(NCc2ccccc2)C2(CCCCC2)O1,16.9
10,O=C(Nc1ccc(N2CCOCC2)cc1)C1CC1,5.07
11,COc1ccc(-c2cc(C(F)(F)F)nc(SCCC(=O)N3CCOCC3)n2)cc1,13
12,Oc1ccccc1-c1cc(C(F)(F)C(F)F)nc(-c2ccccc2)n1,3.44
13,CN1C(=O)C2C=CC1C1C(=O)N(c3ccccc3)C(=O)C21 (stereo not given),2.29
14,Cc1nn(-c2ccccc2)c(N2CCCC2)c1/C=N/n1cnc2scc(-c3ccccc3)c2c1=O,16.6
15,CC(C)CC(=O)Nc1cccc(-c2cn3ccsc3n2)c1,-8.65
16,Cc1ccc(C)c(Cn2c(C(C)O)nc3ccccc32)c1 (stereo not given),-2.8
17,COc1cc2c(N3CCOCC3)cc(O)c(CC(=O)Nc3ccccc3)c2cc1OC,-10.7
18,CCS(=O)(=O)N1CCN(C(C)CCc2ccccc2)CC1 (stereo not given),-2.55
19,CCOC(=O)N1CCC(NC(=O)c2ccc(CNS(=O)(=O)c3ccc(F)cc3)cc2)CC1,8.37
20,Cc1ccccc1NC(=O)N1C2CCCC1CC(NC(=O)C1CC1)C2 (stereo not given),20.1
21,NC(=O)c1nsc(C(=O)N(CC(=O)NCc2ccc3c(c2)OCO3)C2CCCCC2)c1N,8.82
22,Cc1ccccc1-n1nc(C)c2cc(C(=O)N3CCN(S(=O)(=O)c4ccc(F)cc4)CC3)sc21,-1.22
23,Cc1ccccc1-c1nc(CN2CCC(C(=O)N3CCN(c4ccccn4)CC3)CC2)c(C)o1,17.1
24,COc1ccc(S(=O)(=O)NCCC(=O)NCc2ccc(F)cc2)cc1,-8.89
25,COc1ccc(C2Nc3ccccc3C(=O)N2Cc2ccco2)cc1COc1ccc(NC(C)=O)cc1 (stereo not given),21.9
26,Cc1ccccc1NC(=O)CSc1nnc(-c2ccoc2C)n1CCc1ccccc1,20.3
27,CC(=O)N1CCCc2cc(S(=O)(=O)N(CC(C)C)CC(C)C)ccc21,14.4
28,O=C(COC(=O)C1c2ccccc2Oc2ccccc21)Nc1ccc2c(c1)OCO2,8.54
29,Oc1ccccc1Cn1c(-c2ccccc2O)nc2ccccc21,-14.6
30,Cc1cnc(NC(=O)c2ccc3c(c2)C(=O)N(Cc2ccco2)C3=O)s1,-10.7
